Experimental data reported in PubChem BioAssay (EPA / NIEHS).
Where “and” joins values, the source holds several entries; their conditions need not be identical. Identical values can stand only once. Results filed as inconclusive are left out. The source holds several records for some structures; these can differ, active in one and inactive in another. Calls of active or inactive are those of the source. Rule for the calls, unless noted: active = hit-call score of the fitted dose curve at least 0.9, where 1 is the maximum; inconclusive = response in the unintended direction; inactive = score below 0.9.

What was measured:
[1] = read-out: X-box binding protein 1 (XBP1), XBP1 (gene 7494); assay: LTEA_HepaRG_XBP1: Life Technologies and Expression Analysis (LTEA) Assay for X-box binding protein 1 (XBP1) using HepaRG (AID 2283540; active = hit-call score of the fitted dose curve at least 0.9, where 1 is the maximum; inactive = score below 0.9); conditions: mRNA level, 48 h; actives raise or lower the signal
Summary of the method: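 Transcript levels of XBP1, measured by qRT-PCR and normalised to three housekeeping genes, were fitted bidirectionally relative to 0.5% DMSO controls. Human HepaRG cells received eight-point half-log dilutions from 100 uM for 48 h.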

[2] = LTEA_HepaRG_LDH_cytotoxicity: Cytotoxicity Assessment in the Life Technologies and Expression Analysis (LTEA) Assay (AID 2283563);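 for AC50: LDH activity released into spent culture medium as a marker of cell death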
Summary of the method: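 Cells were thawed and plated for 48 h. Medium was then replaced with serum-free induction medium. Chemicals (8 half-log points, maximum 100 uM, 0.5% DMSO) were added in duplicate for 48 h, after which spent medium was assayed for LDH.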

[3] = TOX21_p53_BLA_p2_viability: Viability Assessment in the Tox21 HCT-116 p53 Agonism Beta-lactamase Assay, Phase 2 (AID 2283591);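 note: compound exposure lasted 16 h at 37 °C; actives lower the ATP signal meaning cytotoxicity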
Summary of the method: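 HCT-116 p53-bla cells (4000/well) rested 5 h at 37C, then received compounds in DMSO (217-fold dilution) for 16 h at 37C, 5% CO2. After the CCF4 read, CellTiter-Glo was added; ATP luminescence was read after 30 min at room temperature.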

[4] = molecular target: Cellular tumor antigen p53 (Homo sapiens) (UniProt P04637); assay: TOX21_p53_BLA_p2_ratio: Tox21 HCT-116 p53 Agonism Beta-lactamase Assay, Ratio, Phase 2 (AID 2283592)
Summary of the method: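 Plated HCT116 p53-bla cells (4000/well) received compound after 5 h, then 16 h at 37C/5% CO2. CCF4-AM added, 2 h RT. Ratio of 460 to 530 nm emission taken as the p53 reporter signal.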

[5] = TOX21_p53_BLA_p3_viability: Viability Assessment in the Tox21 HCT-116 p53 Agonism Beta-lactamase Assay, Phase 3 (AID 2283593);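 note: cells exposed to compound for 16 h before reading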
Summary of the method: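 HCT-116 cells (4000/well) rested 5 h at 37C, then got DMSO compounds by pin tool (217-fold dilution) for 16 h at 37C, 5% CO2. After the bla read, CellTiter-Glo was added and luminescence read at 30 min, room temperature.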

[6] = molecular target: Cellular tumor antigen p53 (Homo sapiens) (UniProt P04637); assay: TOX21_p53_BLA_p3_ratio: Tox21 HCT-116 p53 Agonism Beta-lactamase Assay, Ratio, Phase 3 (AID 2283596)
Summary of the method: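 Cells were seeded at 4000/well, rested 5 h at 37C, then dosed with DMSO compound solutions (217-fold dilution) for 16 h. CCF4-AM substrate was loaded for 2 h at room temperature, and the 460/530 nm emission ratio was fitted for gain of signal versus DMSO.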

[7] = molecular target: Cellular tumor antigen p53 (Homo sapiens) (UniProt P04637); assay: TOX21_p53_BLA_p5_ratio: Tox21 HCT-116 p53 Agonism Beta-lactamase Assay, Ratio, Phase 5 (AID 2283599)
Summary of the method: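 HCT-116 cells carrying a p53-inducible beta-lactamase reporter were seeded at 4000 cells/well and dosed after 5 h with compound in DMSO (217-fold dilution). After 16 h at 37C, CCF4-AM substrate was added for 2 h, and the 460/530 nm emission ratio was scored as gain-of-signal versus DMSO.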

[8] = TOX21_p53_BLA_p5_viability: Viability Assessment in the Tox21 HCT-116 p53 Agonism Beta-lactamase Assay, Phase 5 (AID 2283600)
Summary of the method: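 Workflow: seed 4000 cells per well, wait 5 h, add compounds (DMSO, 217-fold dilution), incubate 16 h, load CCF4-AM 2 h, add CellTiter-Glo, read luminescence after 30 min.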

[9] = molecular target: Cellular tumor antigen p53 (Homo sapiens) (UniProt P04637); assay: TOX21_p53_BLA_p4_ratio: Tox21 HCT-116 p53 Agonism Beta-lactamase Assay, Ratio, Phase 4 (AID 2283601)
Summary of the method: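 HCT116 cells carrying an inducible beta-lactamase reporter were plated at 4000 cells/well, rested 5 h, then exposed to compounds in DMSO (217-fold dilution) for 16 h at 37C. CCF4-AM substrate was loaded 2 h at room temperature; 460/530 nm emission ratio scored gain-of-signal versus DMSO.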

[10] = Tanguay_ZF_120hpf_MORT_legacy: (Legacy) Oregon State University Tanguay Lab 120 Hour Post-fertilization zebrafish Assay for Mortality (AID 2283633)
Summary of the method: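 5D WT zebrafish, chorion removed 4 hpf; 1 embryo/well from 6 hpf; static exposure to 120 hpf, 28C, dark, sealed. Final DMSO 0.64%. Readout: binary mortality, brightfield, 24 + 120 hpf; DMSO as negative control.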

[11] = Tanguay_ZF_120hpf_YSE_legacy: (Legacy) Oregon State University Tanguay Lab 120 Hour Post-fertilization zebrafish Assay for Yolk Sac Edema (AID 2283634);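 for AC50: actives raise the incidence of yolk sac edema above the DMSO baseline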
Summary of the method: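 Dechorionate (pronase, 4 hpf) → place one 6 hpf embryo per well → static compound exposure, sealed and foil-covered, 28C, to 120 hpf → record yolk sac edema as present or absent. Final DMSO 0.64%.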

[12] = Tanguay_ZF_120hpf_JAW_legacy: (Legacy) Oregon State University Tanguay Lab 120 Hour Post-fertilization zebrafish Assay for Jaw Malformation (AID 2283638);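 for AC50: active means more embryos with jaw malformation than DMSO controls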
Summary of the method: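 Steps: dechorionate 4 hpf embryos (pronase); plate 1/well at 6 hpf; add test chemical, 0.64% DMSO final; seal, cover, hold at 28C statically to 120 hpf; score jaw defect presence/absence microscopically. Dead embryos not scored.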

[13] = Tanguay_ZF_120hpf_OTIC_legacy: (Legacy) Oregon State University Tanguay Lab 120 Hour Post-fertilization zebrafish Assay for Otic Vesicle Malformation (AID 2283639)
Summary of the method: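 Binary scoring of otic vesicle defects at 120 hpf in zebrafish (Tropical 5D) held under static exposure at 28C, sealed and shaded, with final DMSO 0.64%. Embryos dying by 24 or 120 hpf excluded; fitted positively against DMSO.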

[14] = Tanguay_ZF_120hpf_PE_legacy: (Legacy) Oregon State University Tanguay Lab 120 Hour Post-fertilization zebrafish Assay for Pericardial Edema (AID 2283640);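 for AC50: potency for increased incidence of pericardial edema versus DMSO baseline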
Summary of the method: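 Embryos from wild-type 5D adults were staged, then dosed in 0.64% DMSO. They were kept sealed in the dark at 28C until 120 hpf. Pericardial edema was then recorded as present or absent.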

[15] = TOX21_p53_BLA_p4_viability: Viability Assessment in the Tox21 HCT-116 p53 Agonism Beta-lactamase Assay, Phase 4 (AID 2283597);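 note: hits lower the luminescence signal meaning cytotoxicity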
Summary of the method: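 Readout: ATP luminescence (CellTiter-Glo), measured 30 min after reagent addition at RT. The reagent followed a 2 h CCF4-AM incubation, and the cells had been exposed to compound for 16 h at 37C.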

[16] = Tanguay_ZF_120hpf_AXIS_legacy: (Legacy) Oregon State University Tanguay Lab 120 Hour Post-fertilization zebrafish Assay for Body Axis Malformation (AID 2283635);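 for AC50: potency for an increased fraction of larvae scored with body axis malformation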
Summary of the method: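 Chorion is removed with pronase at 4 hpf, then single 6 hpf embryos are dosed (final DMSO 0.64%) and held statically at 28C in sealed, foil-covered plates. At 120 hpf body axis malformation is recorded as present or absent.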

[17] = Tanguay_ZF_120hpf_EYE_legacy: (Legacy) Oregon State University Tanguay Lab 120 Hour Post-fertilization zebrafish Assay for Eye Malformation (AID 2283636);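 note: binary presence or absence of eye malformation scored by brightfield in 120 hpf larvae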
Summary of the method: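 Static waterborne exposure of dechorionated zebrafish embryos (strain Tropical 5D), 6 to 120 hpf, sealed plates at 28C, 0.64% DMSO vehicle. Eye malformation is scored as a binary endpoint, with gain of signal analysed relative to DMSO.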

[18] = Tanguay_ZF_120hpf_SNOU_legacy: (Legacy) Oregon State University Tanguay Lab 120 Hour Post-fertilization zebrafish Assay for Snout Malformation (AID 2283637)
Summary of the method: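 Dechorionated zebrafish, individually housed from 6 hpf in covered, sealed wells at 28C with 0.64% DMSO vehicle, were examined at 120 hpf for snout malformation. Responses were binary and analysed positive-direction relative to DMSO.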

[19] = Tanguay_ZF_120hpf_BRAI_legacy: (Legacy) Oregon State University Tanguay Lab 120 Hour Post-fertilization zebrafish Assay for Brain Malformation (AID 2283641)
Summary of the method: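 Wild-type 5D larvae, static waterborne exposure to 120 hpf, 28C, 0.64% v/v DMSO. Brightfield scoring of brain defects, binary; dead embryos excluded. Positive ctrl 5uM trimethyltin chloride.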

[20] = ATG_XTT_Cytotoxicity: Cytotoxicity Assessment in the Attagene TRANS-FACTORIAL HepG2 Assay (AID 2283584)
Summary of the method: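 Cells: human HepG2, transiently transfected with MRTU reporter constructs. Exposure 24 h. Readout: XTT, cell number. Baseline/neg ctrl DMSO; loss-of-signal scored.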

Measured: AC50

Cellular tumor antigen p53 (Homo sapiens), sequence (P04637 whole entry, looked up): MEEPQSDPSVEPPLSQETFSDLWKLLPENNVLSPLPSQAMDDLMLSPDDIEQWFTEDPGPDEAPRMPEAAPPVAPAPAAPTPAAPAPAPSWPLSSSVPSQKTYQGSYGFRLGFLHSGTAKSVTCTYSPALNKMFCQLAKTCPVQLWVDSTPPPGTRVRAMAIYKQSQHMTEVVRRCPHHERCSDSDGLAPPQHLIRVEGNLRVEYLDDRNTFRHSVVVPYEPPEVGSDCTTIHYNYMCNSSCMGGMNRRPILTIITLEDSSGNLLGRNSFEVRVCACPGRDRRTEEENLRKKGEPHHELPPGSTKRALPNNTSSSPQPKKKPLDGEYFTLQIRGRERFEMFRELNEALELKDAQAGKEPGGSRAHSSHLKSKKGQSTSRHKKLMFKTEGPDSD

C[N+](C)(C)CC1CO1 (stereo not drawn)
inactive: [1] | [2] | [3] | [4] | [5] | [6] | [7] | [8] | [9] | [10] | [11] | [12] | [13] | [14]

Cc1ccc(N)c(N)c1
inactive: [1] | [2] | [3] | [4] | [5] | [6] | [15] | [7] | [8] | [9] | [10] | [11] | [16] | [17] | [18] | [13] | [14]

CCCCCCCCn1sccc1=O
inactive: [1] | [3] | [4] | [6] | [15] | [8] | [16] | [17] | [12] | [13] | [14] | [19]
active: [2] 79.7 µM | [4] 20.8 µM | [6] 55.1 µM | [15] 15.4 µM | [9] 23.7 µM and 46.2 µM

CCC[CH2][Sn]([Cl])([CH2]CCC)[CH2]CCC
active: [2] 2.98 µM | [3] 1.22 µM and 1.04 µM | [4] 31.8 µM and 46 µM | [5] 921 nM and 958 nM | [6] 25.6 µM and 28.6 µM | [15] 917 nM and 983 nM | [7] 36.5 µM and 31.8 µM | [8] 1.52 µM | [9] 27.7 µM and 25.6 µM
inactive: [1] | [11] | [16] | [17] | [18] | [12] | [13] | [14]

Oc1ccc2ccc3cccc4ccc1c2c34
inactive: [1] | [2] | [20] | [3] | [4] | [5] | [6] | [15] | [7] | [8] | [9]
active: [11] 13.7 µM | [16] 13.1 µM | [17] 44.9 µM | [18] 44.2 µM | [12] 46.8 µM | [13] 11.2 µM | [14] 50.4 µM

ClC1=C(Cl)[C@]2(Cl)[C@H]3[C@H]([C@@H]4C=C[C@H]3C4)[C@@]1(Cl)C2(Cl)Cl
inactive: [1] | [2] | [20] | [3] | [4] | [6] | [7] | [8] | [9] | [10] | [11] | [16] | [18] | [12] | [13] | [14]

Clc1ccc(C(c2ccc(Cl)cc2)C(Cl)Cl)cc1
inactive: [1] | [2] | [4] | [6] | [10] | [11] | [16] | [17] | [18] | [12] | [13] | [14]
active: [3] 59.6 µM and 33.7 µM | [4] 68 µM | [6] 48.4 µM | [15] 63.4 µM and 46.7 µM | [7] 89.8 µM and 85.4 µM | [8] 81.2 µM and 73.1 µM | [9] 78.4 µM and 79.1 µM
